Test [1] in a line: yeast TOR pathway RPL19A-GFP modulators, primary screen, cell-based, S. cerevisiae, multiplex flow cytometry (AID 1862; in the data active = percent of DMSO control GFP below about 86%;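 also: lower values mimic rapamycin by blocking the RPL19A rise seen in DMSO cells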). Particulars: S. cerevisiae RPL19A-GFP strain, flow cytometry fluorescence, 3 h; at 10 µM; stronger effect = lower value. In general terms: In flow cytometry, cells or beads pass a laser one at a time.
The nature of test [2]: modulators of MEP2-GFP levels in yeast, primary screen, S. cerevisiae, multiplex flow cytometry (AID 1867;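 active = GFP response, as percent of the DMSO control, above the screen-wide mean plus 3 SD, about 139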;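 also: median GFP channel fluorescence of barcode-gated MEP2-GFP cells measured by flow cytometry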). The conditions noted are these: S. cerevisiae MEP2-GFP strain, 3 h, at 10 µM, stronger effect = higher value, 100% means same as DMSO wells.
Test [3] in a line: modulators of CIT2-GFP expression in yeast, primary screen, S. cerevisiae, GFP fusion, multiplex flow cytometry (AID 1870;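 active = percent response above a set limit, the screen-wide mean plus 3 SD, cut at about 130% in these data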;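 also: barcoded CIT2-GFP strain pooled with four other GFP strains with rapamycin as positive control; median GFP fluorescence per well over plate mean of DMSO wells so 100% = DMSO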). The conditions noted are these: 3 h, at 10 µM, stronger effect = higher value.
The nature of test [4]: modulators of LAP4-GFP expression in yeast, primary screen, S. cerevisiae, multiplex flow cytometry (AID 1873;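 active = GFP signal, as percent of the solvent control, above the screen mean plus 3 SD, about 149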). Particulars: 3 h, at 10 µM, stronger effect = higher value.
Test [5] in a line: modulators of AGP1-GFP expression in yeast TOR pathway, primary screen, cell-based, multiplex flow cytometry, S. cerevisiae (AID 1887;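 active = GFP signal above the screen-wide mean plus 3 SD, that is over about 124.5% of the solvent control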;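 also: AGP1-GFP fusion strain of S. cerevisiae within a five-strain barcoded multiplex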). The conditions noted are these: 3 h, at 10 µM, stronger effect = higher value.
Test [6] is described as follows: inhibitors of CD8+ T cell-vesicle binding, pilot screen, LFA-1/ICAM-1 modulator project, MLPCN validation set, flow cytometry (AID 2523;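 active = response below a set limit, under 55% cells CD8-positive and vesicle-bound, and CD8 cells' 90th-percentile brightness under 279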;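 as to vesicle binding response: mean PE anti-B7-1 fluorescence of CD8+ cells relative to row control; 100% = QL9-loaded vesicles with DMSO vehicle in the same plate row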). The conditions noted are these: 2C mouse CD8+ T cells, at 7 µM, stronger effect = lower value; double positive events: measured here: CD8+/vesicle+ event percentage.
Test [7] concerns the target Integrin beta-1 (Homo sapiens) + Integrin alpha-4 (Homo sapiens) (UniProt P13612+P05556). The test is described as follows: inhibition of HUTS-21 binding to VLA-4, pilot screen, VLA-4 allosteric modulator project, U937 cells, HUTS-21 mAb, flow cytometry, validation set (AID 2674;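 active = inhibition above 50%, about 3 SD of the validation set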;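 also: antibody binding induced by the VLA-4 ligand LDV present at three times its Kd; 0% = LDV ligand with antibody and no compound and 100% = antibody without LDV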). Particulars: HUTS-21 LIBS mAb binding, at 6.7 µM, stronger effect = higher value, binding induced by LDV ligand.

Test [8] in a line: superoxide lowering in aged yeast cells, pilot screen, validation compound set (AID 2706;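 active = superoxide response below 65% of plate, a cut near 3 SD across the whole screen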;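 also: yeast exposed to compound for one week at 30 degrees C before staining; 100% = mean of all compound wells on the same plate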). Particulars: S. cerevisiae aging, superoxide DHE fluorescence; at 10 µM; stronger effect = lower value.
Test [9] has as its target Beta-adrenergic receptor kinase 1 (Homo sapiens) (UniProt P25098). As to the kind of experiment: GRK2 binders displacing RNA aptamer, biochemical, validation, human GRK2, bead flow cytometry (AID 488806;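 active = aptamer binding inhibition above 30%, about 3 SD of noise from non-fluorescent compounds; inactive = inhibition at or below 30%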). The conditions noted are these: bead-bound GRK2, FAM-aptamer displacement, at 10 µM, stronger effect = higher value.
In test [10] the target is Beta-2 adrenergic receptor (Homo sapiens) (UniProt P07550). As to the kind of experiment: beta2AR agonists driving receptor internalization, pilot screen, cell-based, FAP fluorogen, flow cytometry, validation set (AID 504459;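 active = percent response above 42, roughly 3 SD of non-fluorescent test compounds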;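 also: agonist-driven loss of surface beta2AR via internalization measured by FAP dye flow cytometry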). Particulars: Am2.2-beta2AR cells, FAP surface receptor flow cytometry; at 10 µM; stronger effect = higher value.
Beta-2 adrenergic receptor (Homo sapiens), sequence (P07550 whole entry, looked up): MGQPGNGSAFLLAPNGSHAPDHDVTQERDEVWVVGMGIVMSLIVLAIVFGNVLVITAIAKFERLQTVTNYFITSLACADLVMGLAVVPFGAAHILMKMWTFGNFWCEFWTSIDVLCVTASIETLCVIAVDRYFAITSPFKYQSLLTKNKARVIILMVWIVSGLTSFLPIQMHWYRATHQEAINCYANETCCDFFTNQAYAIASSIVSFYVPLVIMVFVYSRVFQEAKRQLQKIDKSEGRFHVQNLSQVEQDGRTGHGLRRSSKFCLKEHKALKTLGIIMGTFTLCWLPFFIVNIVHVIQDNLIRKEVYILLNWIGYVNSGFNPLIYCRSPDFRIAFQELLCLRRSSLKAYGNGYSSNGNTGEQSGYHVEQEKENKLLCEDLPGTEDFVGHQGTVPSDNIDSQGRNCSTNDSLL
Test [11] has as its target AP-2 complex subunit beta (Homo sapiens) (UniProt P63010). As to the kind of experiment: inhibitors of arrestin peptide binding to AP2, pilot screen, biochemical, validation set, GST-AP2 beads, flow cytometry (AID 504541;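 active = inhibition above 54%, about 3 SD of non-fluorescent compounds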;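 also: AP2 carries R879A mutation and is captured from E. coli lysate; bead-bound FITC arrestin peptide fluorescence measuring arrestin peptide binding to AP2; 0% = DMSO wells and 100% = excess unlabeled arrestin peptide control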). Particulars: FITC arrestin peptide, at 10 µM, stronger effect = higher value, AP2 beta2 appendage fragment, R879A mutant.
A short description of test [12]: yeast V-ATPase proton transport modulators, S. cerevisiae, pHLuorin, HTS validation (AID 504600).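 Also: plate controls were DMSO for no effect and reference compound for full effect.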 Particulars: S. cerevisiae pHLuorin cytosolic pH, at 10 µM, stronger effect = higher value.
In test [13] the test system is anti-desmoglein-3 scFv antibody binding to human DSG3. The test is described as follows: inhibitors of anti-DSG3 scFv binding to DSG3, pilot screen, biochemical, validation compound set, bead-based, flow cytometry (AID 588368;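 active = binding below the plate cutoff, the plate median minus 3 SD, with a reading above zero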;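 also: signal is the median channel fluorescence of bead-bound GFP antibody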). Particulars: Protein G beads, DSG3-Fc, scFv-GFP binding, at 10 µM, stronger effect = lower value.
The nature of test [14]: inhibitors of fungal efflux pumps CDR1, CDR2, MDR1, pilot screen, validation compound set, multiplex, phenotypic (AID 588506;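 active = efflux inhibition above 0.42, the validation set average plus 4 SD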;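 also: Nile Red retained in cells so higher fluorescence means more efflux inhibition; 0 = negative control wells and 1 = enniatin B 25 µM full block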). Particulars: S. cerevisiae pump-expressing triplex, Nile Red efflux flow cytometry; at 10 µM; stronger effect = higher value; the pumps come from Candida albicans.
Test [15] addresses ATP-binding cassette sub-family B member 6 (Homo sapiens) (UniProt Q9NP58). As to the kind of experiment: ABCB6 transporter inhibitors, pilot screen, K562-ABCB6 cells, flow cytometry, validation set (AID 588550;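 active = inhibition above the screen-wide mean plus 3 SD, about 51%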;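 also: 0% = DMSO wells and 100% = benzethonium chloride 70 µM positive control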). The conditions noted are these: K562-ABCB6 porphyrin accumulation, 1 h, at 10 µM, stronger effect = higher value.
Test [16] in a line: promoters of myeloid differentiation in arrested cells, primary screen, cell-based, GFP/MAC1 double positive, flow cytometry, validation set (AID 588685;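 active = differentiation response of at least 50%, scaled between solvent and reference control, from cells with both markers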;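 also: compound exposure lasts four days before antibody staining and flow analysis; 0% = DMSO wells and 100% = 5 µM fulvestrant positive control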). The conditions noted are these: ER-HoxA9 marrow cells, stronger effect = higher value, normalized: vehicle 0, fulvestrant 100.

Results filed as inconclusive are left out. The source made the active and inactive calls. Rule as the data show it, unless noted: active = response above about 15%; inactive = the rest.

Beta-adrenergic receptor kinase 1 (Homo sapiens), sequence (P25098 whole entry, looked up): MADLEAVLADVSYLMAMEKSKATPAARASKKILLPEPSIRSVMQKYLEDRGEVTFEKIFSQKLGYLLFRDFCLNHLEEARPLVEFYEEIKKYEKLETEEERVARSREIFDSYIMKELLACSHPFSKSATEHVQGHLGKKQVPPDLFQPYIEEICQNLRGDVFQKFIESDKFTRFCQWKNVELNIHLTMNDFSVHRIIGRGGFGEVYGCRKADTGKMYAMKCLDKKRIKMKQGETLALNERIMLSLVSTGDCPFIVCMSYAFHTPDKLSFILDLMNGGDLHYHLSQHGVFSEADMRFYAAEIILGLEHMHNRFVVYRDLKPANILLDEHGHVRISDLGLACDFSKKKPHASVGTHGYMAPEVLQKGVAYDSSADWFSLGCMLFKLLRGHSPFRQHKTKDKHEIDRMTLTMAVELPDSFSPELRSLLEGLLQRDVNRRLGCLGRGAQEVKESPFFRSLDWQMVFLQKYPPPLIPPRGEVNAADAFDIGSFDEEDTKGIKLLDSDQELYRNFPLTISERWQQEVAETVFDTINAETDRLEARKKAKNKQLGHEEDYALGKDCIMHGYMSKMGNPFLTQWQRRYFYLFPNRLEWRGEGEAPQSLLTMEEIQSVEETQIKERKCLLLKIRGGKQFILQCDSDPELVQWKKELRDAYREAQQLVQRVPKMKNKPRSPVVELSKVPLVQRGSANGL
ATP-binding cassette sub-family B member 6 (Homo sapiens), sequence (Q9NP58 whole entry, looked up): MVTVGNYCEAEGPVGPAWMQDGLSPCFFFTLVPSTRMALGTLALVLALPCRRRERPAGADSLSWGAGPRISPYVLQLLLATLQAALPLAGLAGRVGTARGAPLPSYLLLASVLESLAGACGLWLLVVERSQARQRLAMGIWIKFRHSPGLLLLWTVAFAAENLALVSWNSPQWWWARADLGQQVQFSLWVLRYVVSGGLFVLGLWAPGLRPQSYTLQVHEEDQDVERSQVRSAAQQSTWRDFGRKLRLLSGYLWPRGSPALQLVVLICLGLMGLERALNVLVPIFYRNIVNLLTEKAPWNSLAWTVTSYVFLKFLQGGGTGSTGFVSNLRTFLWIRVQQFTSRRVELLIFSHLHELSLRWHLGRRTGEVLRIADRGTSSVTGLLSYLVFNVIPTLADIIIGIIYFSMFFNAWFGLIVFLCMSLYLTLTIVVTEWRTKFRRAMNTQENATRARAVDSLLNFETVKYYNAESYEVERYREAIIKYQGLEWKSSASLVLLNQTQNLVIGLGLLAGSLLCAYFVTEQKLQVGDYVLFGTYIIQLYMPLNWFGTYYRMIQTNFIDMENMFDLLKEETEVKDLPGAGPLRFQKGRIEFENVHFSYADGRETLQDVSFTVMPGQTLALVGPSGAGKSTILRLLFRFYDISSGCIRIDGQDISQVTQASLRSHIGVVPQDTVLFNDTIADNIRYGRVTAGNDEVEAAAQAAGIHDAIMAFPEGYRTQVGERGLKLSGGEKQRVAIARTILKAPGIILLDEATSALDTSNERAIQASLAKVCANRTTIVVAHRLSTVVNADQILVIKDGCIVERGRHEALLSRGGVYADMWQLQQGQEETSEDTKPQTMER
AP-2 complex subunit beta (Homo sapiens), sequence (P63010 whole entry, looked up, the tested form may be a part, one chain of several): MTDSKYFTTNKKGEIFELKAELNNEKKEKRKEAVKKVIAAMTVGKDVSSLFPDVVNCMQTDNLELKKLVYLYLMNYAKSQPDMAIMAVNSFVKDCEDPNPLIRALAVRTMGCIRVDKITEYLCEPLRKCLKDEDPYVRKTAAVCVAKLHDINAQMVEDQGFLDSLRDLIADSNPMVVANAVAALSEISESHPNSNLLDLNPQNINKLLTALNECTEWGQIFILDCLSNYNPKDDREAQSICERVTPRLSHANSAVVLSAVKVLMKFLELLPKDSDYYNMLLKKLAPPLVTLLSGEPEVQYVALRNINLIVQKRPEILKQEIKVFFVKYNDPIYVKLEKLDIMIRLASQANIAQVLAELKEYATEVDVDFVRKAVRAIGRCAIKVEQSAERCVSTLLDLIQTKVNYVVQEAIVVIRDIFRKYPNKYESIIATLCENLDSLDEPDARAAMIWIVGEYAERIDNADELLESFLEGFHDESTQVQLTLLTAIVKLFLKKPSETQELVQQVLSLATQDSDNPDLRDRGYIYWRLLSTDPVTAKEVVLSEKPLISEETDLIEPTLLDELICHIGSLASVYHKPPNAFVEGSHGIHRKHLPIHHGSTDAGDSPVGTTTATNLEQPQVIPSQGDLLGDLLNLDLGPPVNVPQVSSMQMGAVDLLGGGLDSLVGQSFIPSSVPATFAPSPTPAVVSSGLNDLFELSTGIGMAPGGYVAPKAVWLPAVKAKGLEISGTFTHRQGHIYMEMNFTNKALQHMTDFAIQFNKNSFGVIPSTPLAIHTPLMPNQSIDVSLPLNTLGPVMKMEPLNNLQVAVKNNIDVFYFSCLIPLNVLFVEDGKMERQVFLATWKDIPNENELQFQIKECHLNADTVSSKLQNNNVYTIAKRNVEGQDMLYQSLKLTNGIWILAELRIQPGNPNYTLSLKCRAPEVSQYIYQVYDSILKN
Integrin beta-1 (Homo sapiens) + Integrin alpha-4 (Homo sapiens), sequence (P05556 whole entry, looked up): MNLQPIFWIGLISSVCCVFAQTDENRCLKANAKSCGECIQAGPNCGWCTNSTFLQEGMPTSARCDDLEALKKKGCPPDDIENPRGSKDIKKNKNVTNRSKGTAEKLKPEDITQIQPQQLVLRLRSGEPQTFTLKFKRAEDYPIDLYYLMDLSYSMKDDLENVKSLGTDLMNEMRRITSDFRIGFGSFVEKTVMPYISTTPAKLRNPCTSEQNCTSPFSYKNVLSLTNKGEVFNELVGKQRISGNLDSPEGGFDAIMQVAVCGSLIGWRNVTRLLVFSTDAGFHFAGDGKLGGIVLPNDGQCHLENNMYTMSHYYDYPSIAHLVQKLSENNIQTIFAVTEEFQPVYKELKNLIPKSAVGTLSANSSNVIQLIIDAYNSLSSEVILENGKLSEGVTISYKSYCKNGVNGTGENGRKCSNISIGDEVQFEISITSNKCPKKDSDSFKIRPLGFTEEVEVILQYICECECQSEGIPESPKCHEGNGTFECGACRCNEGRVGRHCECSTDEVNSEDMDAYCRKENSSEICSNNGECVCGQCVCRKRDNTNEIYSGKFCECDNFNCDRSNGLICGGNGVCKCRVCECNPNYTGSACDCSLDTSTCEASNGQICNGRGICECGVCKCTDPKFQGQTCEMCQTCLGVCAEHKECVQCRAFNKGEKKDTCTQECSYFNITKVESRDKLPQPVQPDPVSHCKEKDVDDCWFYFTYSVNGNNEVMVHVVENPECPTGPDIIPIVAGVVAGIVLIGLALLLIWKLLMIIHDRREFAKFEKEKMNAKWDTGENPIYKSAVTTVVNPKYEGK
Integrin beta-1 (Homo sapiens) + Integrin alpha-4 (Homo sapiens), sequence (P13612 whole entry, looked up): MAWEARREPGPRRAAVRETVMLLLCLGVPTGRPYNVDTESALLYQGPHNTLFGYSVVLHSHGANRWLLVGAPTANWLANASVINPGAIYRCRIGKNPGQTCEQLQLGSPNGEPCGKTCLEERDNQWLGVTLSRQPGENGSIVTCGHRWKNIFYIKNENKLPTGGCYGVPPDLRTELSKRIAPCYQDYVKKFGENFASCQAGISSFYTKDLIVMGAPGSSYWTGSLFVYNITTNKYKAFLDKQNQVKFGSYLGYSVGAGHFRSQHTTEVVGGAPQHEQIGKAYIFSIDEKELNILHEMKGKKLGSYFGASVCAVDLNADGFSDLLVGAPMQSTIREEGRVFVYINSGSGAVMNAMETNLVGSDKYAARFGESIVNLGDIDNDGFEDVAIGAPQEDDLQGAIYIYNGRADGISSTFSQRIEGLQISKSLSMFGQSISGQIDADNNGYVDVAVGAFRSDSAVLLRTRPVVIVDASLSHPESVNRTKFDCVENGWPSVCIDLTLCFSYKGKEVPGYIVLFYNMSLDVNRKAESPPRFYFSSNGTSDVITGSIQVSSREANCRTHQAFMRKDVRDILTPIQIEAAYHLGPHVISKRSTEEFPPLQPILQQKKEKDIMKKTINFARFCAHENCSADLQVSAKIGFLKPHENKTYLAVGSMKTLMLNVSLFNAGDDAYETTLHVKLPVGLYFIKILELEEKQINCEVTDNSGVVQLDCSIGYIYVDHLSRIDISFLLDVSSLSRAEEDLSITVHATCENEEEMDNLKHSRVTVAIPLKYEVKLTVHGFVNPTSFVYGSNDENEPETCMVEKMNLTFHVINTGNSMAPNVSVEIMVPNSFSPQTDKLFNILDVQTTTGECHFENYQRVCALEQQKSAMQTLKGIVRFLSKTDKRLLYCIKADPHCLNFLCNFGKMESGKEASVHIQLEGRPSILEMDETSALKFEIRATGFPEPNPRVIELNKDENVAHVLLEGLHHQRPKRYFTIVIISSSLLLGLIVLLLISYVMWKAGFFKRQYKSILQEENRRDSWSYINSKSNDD

As usually defined, the inhibition is the change of the read-out against control, counted positive when it falls. For the molecule `Cc1nc2ccccc2n1CC(=O)NC1CCCC1`, in test [1], the percent of DMSO control GFP is 101% (inactive). The GFP response vs DMSO in [2] was 95.6% (inactive); in [4] it was 92.6% (inactive). The percent response of DMSO control in test [3] was 109% (inactive). In addition, the GFP response, % of DMSO in [5] was 105% (inactive). Also, in test [6], the double positive events came to 60.6%. The vesicle binding response in [6] is 118% (inactive). For the same molecule, the inhibition in test [7] was -2.43% (inactive); in test [11], -5.83% (inactive); in [15], -2% (inactive). Besides, in test [8], the superoxide response (% of plate) was 84.9% (inactive). Moreover, in [9], the aptamer binding inhibition is -2% (inactive). Also, the response in test [10] was 7.07% (inactive); in [12], 0.83% (inactive). The binding (% of control) in test [13] is 105% (inactive). The efflux inhibition (fraction of control) in [14] is 0.115 (inactive). For the same molecule, in [16], the differentiation response was -8.96% (inactive).

Turning to `CN1CCN(C2=Nc3ccccc3Oc3ccc(Cl)cc32)CC1`, the percent of DMSO control GFP in test [1] is 101% (inactive). For the same molecule, the GFP response vs DMSO in [2] is 115% (inactive); in [4] it was 79.8% (inactive). Besides, the percent response of DMSO control in [3] was 111% (inactive). In addition, the GFP response, % of DMSO in [5] is 100% (inactive). This molecule came in with a double positive events in test [6] of 61.6%. Also, in test [6], the vesicle binding response was 223% (inactive). The inhibition in [7] is 4.52% (inactive); in test [11], -13.5% (inactive); in test [15], 14% (inactive). Moreover, the superoxide response (% of plate) in [8] is 112% (inactive). In test [9], the aptamer binding inhibition is -9% (inactive). Further, the figures for the response in test [10] and in test [12] were -6.79% (inactive) and 0.86% (inactive), respectively. The binding (% of control) in test [13] is 109% (inactive). The efflux inhibition (fraction of control) in test [14] was 0.19 (inactive). Further, the differentiation response in test [16] is -0.82% (inactive).

Turning to `C=C(C)[C@@H]1CC=C(CN2CCC(N3CCC(C(=O)N4CCCC4)CC3)CC2)CC1`, the percent of DMSO control GFP in [1] is 105% (inactive). The figures for the GFP response vs DMSO in test [2] and in [4] were 91.9% (inactive) and 92% (inactive), respectively. The percent response of DMSO control in test [3] is 120% (inactive). Also, the GFP response, % of DMSO in [5] is 101% (inactive). The double positive events in test [6] was 60.1%. In test [6], the vesicle binding response was 292% (inactive). Also, the inhibition in [7] is 1.62% (inactive); in test [11], -12.5% (inactive); in test [15], -18% (inactive). For the same molecule, the superoxide response (% of plate) in [8] was 92.9% (inactive). The aptamer binding inhibition in test [9] is -18% (inactive). The response was -3.2% (inactive) in test [10] and 1.83% (inactive) in test [12]. Moreover, the binding (% of control) in test [13] is 130% (inactive). Moreover, in [14], the efflux inhibition (fraction of control) is 0.08 (inactive). In [16], the differentiation response is 6.11% (inactive).

On to `Cc1ccc(S(=O)(=O)NC(=O)NN2CCCCCC2)cc1`, for which the percent of DMSO control GFP in [1] is 102% (inactive). The values for the GFP response vs DMSO in [2] and in test [4] were 110% (inactive) and 96.6% (inactive), respectively. In test [3], the percent response of DMSO control is 100% (inactive). Moreover, the GFP response, % of DMSO in test [5] is 97.5% (inactive). Further, in test [6], the double positive events is 61.4%. In [6], the vesicle binding response was 226% (inactive). Also, the inhibition in test [7] was 29.6% (inactive); in [11] it was 3.4% (inactive); in [15], -2% (inactive). Moreover, the superoxide response (% of plate) in test [8] was 92.2% (inactive). Further, the aptamer binding inhibition in [9] was 4% (inactive). Moreover, the response in test [10] is -9.17% (inactive); in [12], -0.51% (inactive). Besides, in test [13], the binding (% of control) was 99.7% (inactive). In addition, in [14], the efflux inhibition (fraction of control) was -0.04 (inactive). Besides, the differentiation response in [16] is 14.9% (inactive).

`CC(=O)N(CCC1(c2ccc(C)cc2)CCOC(C(C)C)C1)Cc1ccco1` (stereo not given): in test [1], the percent of DMSO control GFP is 93.9% (inactive). Further, the figures for the GFP response vs DMSO in test [2] and in test [4] were 108% (inactive) and 82% (inactive), respectively. The percent response of DMSO control in test [3] is 116% (inactive). In addition, the GFP response, % of DMSO in test [5] was 96.6% (inactive). The molecule further returned a double positive events in test [6] of 46.3%. The vesicle binding response in [6] is 74.9% (active). The inhibition was -16.8% (inactive) in [7], 3.24% (inactive) in [11] and 9% (inactive) in test [15]. Moreover, the superoxide response (% of plate) in test [8] was 99.9% (inactive). Moreover, the aptamer binding inhibition in test [9] was -4% (inactive). Also, the response in test [10] is -3.21% (inactive); in test [12], -0.03% (inactive). The binding (% of control) in test [13] is 99.6% (inactive). The efflux inhibition (fraction of control) in test [14] is 0.05 (inactive). In test [16], the differentiation response was -1.64% (inactive).
